# Assay results taken from PubChem BioAssay (NCATS).
# Inconclusive results are not listed. Where a call stands in place of a potency, no number is given. Values without a mark were called inactive. Activity calls are given as the source filed them. Calls follow the shape of the dose curve; as a rule, active = well fitted cell-killing curve with a large enough effect; inconclusive = small, poorly fitted or top-dose-only effect, or effect the other way; inactive = flat fitted curve, though single readings scatter.
# Experiment: qHTS assay for cell viability of HEK293 cells (AID 743288); also: nearly all actives have a fitted effect of over 50% in size; also: potency is read from the fitted curve at half-maximal effect
# Conditions: ATP luminescence (CellTiter-Glo), 18 h; max response: stronger effect = lower value
# Summary of the method: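 HEK293 parental, 2,000 cells/well; ≥5 h pre-incubation 37 C; pintool compound addition; 18 h, 37 C; CellTiter-Glo 30 min RT; luminescence read.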
SMILES,max response,Potency
C#CCN1CC(=O)N(COC(=O)C2C(C=C(C)C)C2(C)C)C1=O (configuration not stated),-15.4%,–
COCC(C)N(C(=O)CCl)c1c(C)csc1C (configuration not stated),-15.8%,–
O=[N+]([O-])C(Br)(CO)CO,–,50.1 µM (active)

# Experiment: qHTS assay for cell viability of the p53RE-bla HCT-116 cell line (AID 743292); also: nearly all actives have a fitted effect of over 55% in size
# Conditions: p53RE-bla HCT-116 viability, ATP luminescence, 16 h; series mostly up to 95 µM
# Summary of the method: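 HCT-116 p53RE-bla cells seeded 4,000/well; 5 h at 37 C; compound (DMSO) added; 16 h at 37 C; CellTiter-Glo added, 30 min RT; luminescence read.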
row,SMILES,Potency
1,CC(C)Nc1ccc(Nc2ccccc2)cc1,inactive
2,C#CCN1CC(=O)N(COC(=O)C2C(C=C(C)C)C2(C)C)C1=O (configuration not stated),inactive
3,COCC(C)N(C(=O)CCl)c1c(C)csc1C (configuration not stated),inactive
4,O=[N+]([O-])C(Br)(CO)CO,inactive
